Assay outcomes: PubChem BioAssay, National Center for Advancing Translational Sciences (NCATS)
D1 ag: human D1 receptor agonism; P21728; HEK293 T-REx D1 cells, calcium flux, agonist mode; activation, % at 2 µM; hit rate 1% among 360,000; AID 504660; also: 0% is about no effect
Target sequence (P21728 whole entry, looked up): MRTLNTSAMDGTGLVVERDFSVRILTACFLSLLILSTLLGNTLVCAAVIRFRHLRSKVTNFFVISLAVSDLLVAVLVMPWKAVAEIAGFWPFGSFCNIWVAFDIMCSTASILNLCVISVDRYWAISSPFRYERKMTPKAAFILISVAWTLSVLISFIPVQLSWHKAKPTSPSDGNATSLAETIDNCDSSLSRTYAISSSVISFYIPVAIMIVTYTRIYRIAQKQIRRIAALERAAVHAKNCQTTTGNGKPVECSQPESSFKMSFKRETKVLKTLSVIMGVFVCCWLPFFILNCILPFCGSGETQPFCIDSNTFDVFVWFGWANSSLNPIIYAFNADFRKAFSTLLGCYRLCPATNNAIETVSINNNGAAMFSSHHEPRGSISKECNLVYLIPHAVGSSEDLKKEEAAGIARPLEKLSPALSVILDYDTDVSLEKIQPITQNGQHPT
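Inducible HEK293 T-REx D1 cells, force-coupled to calcium signalling, were plated at 4000 cells/well with tetracycline and held overnight at 30 C. After no-wash calcium dye loading, compound-evoked calcium rise over 180 s flagged agonists.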
TRHR PAM: TRH receptor (human) allosteric enhancement; P34981; TRHR cells, fluo-8 calcium fluorescence, EC20 TRH enhancement; enhancement, % at 2 µM; hit rate 0.66% among 360,000; AID 493056; in the data active = enhancement above about 30%; also: 0% is about no effect
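TRHR-expressing cells loaded with fluo-8 calcium dye were read kinetically (ex 480/em 530) during compound addition, then stimulated with an EC20 of TRH (10 nM final). Enhancement of the Gq-mediated intracellular calcium response was scored.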
TRHR agonist: TRH receptor (human) agonism; P34981; TRHR cells, calcium flux fluo-8, FDSS agonist mode; activation, % at 2 µM; hit rate 0.18% among 360,000; also: 0% is about no effect
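In this calcium-flux screen, cells bearing human TRHR are dye-loaded with fluo-8, baselined for 10 cycles, then exposed to library compounds; positive kinetic calcium responses during the agonist phase mark hits, with TRH as control.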
D1 potentiator: human D1 dopamine receptor positive modulation | hit rate 0.036% among 360,000 | AID 504651 | P21728 | potentiation, % at 10 µM | HEK293 TREx D1 cells, calcium flux, dopamine EC20 potentiation; in the data active = potentiation above about 30%; also: 0% is about no effect
D1 antagonist: antagonists of human D1 dopamine receptor. P21728. HEK293 TREx D1 cells, calcium flux, dopamine EC80; stronger effect = lower value. activity change, negative = inhibition, % at 10 µM. hit rate 3.2% among 360,000. AID 504652; in the data active = activity change below about -30%; also: % is scaled to controls: 0 for no effect and ±100 for the full control effect
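Compound effects on dopamine-evoked calcium signalling were measured in tetracycline-induced HEK293 Trex D1 cells. Dopamine at EC80 followed a 180 s compound pre-read, and fluorescence was tracked kinetically for 180 s more.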
Numbers without * were called inactive; · = no result shown; ! = a repeat was not active. The list is not random: actives were taken first. Their share in the collection is about 4.7%. Rule as the data show it, unless noted: active = activation above about 30%; inactive = the rest.

SMILES	D1 ag	TRHR PAM	TRHR agonist	D1 potentiator	D1 antagonist
O=S(=O)(NCc1ccc(Cl)cc1)c1ccc(N2CCCCS2(=O)=O)cc1	20.4	-0.7	-1.5	-0.7	-35.1*
Cc1ccc(NC(=O)/C(C#N)=C/c2ccc(C)s2)c(C)c1	42.9*	-4.5	-0.4	-2.0	3.7
O=C(Nc1nnc(C2=COCCO2)o1)c1ccc(Br)cc1	0.1	-3.3	-0.5	-6.4	-34.0*
C=CCc1ccc(OCC(O)CN2CCN(c3ccccc3OC)CC2)c(OC)c1 (stereo not given)	10.8	5.6	0.3	-7.2	-10.3
O=S(=O)(c1ccccc1)c1nnn2c1nc(NCc1ccc(Cl)cc1)c1sccc12	0.3	27.9	0.1	-5.2	-33.6*
COc1cccc(S(=O)(=O)N2CCN(S(=O)(=O)c3ccc4c(c3)OCCO4)CC2)c1	1.8	-3.6	-2.3	-3.0	15.5
O=C(NC(=S)Nc1ccc2cn[nH]c2c1)c1ccccc1	9.6	3.6	1.2	-3.6	-35.0*
COc1ccc(OCCNC(=S)Nc2cccc3ccccc23)cc1	3.5	0.3	0.3	-3.5	-39.3*
Cn1ccc2cc(-c3ccc4ncnc(NCc5cccc(F)c5)c4c3)ccc21	2.2	6.9	0.1	7.3	6.5
CCOC(=O)Cc1cc(-c2ccc(O)cc2)nc2ccc3ccccc3c12	6.5	-0.3	0.4	-6.5	-11.7
Cc1ccc(-n2nc(C(=O)Nc3ccc(F)cc3Cl)c(=O)n(C)c2=O)cc1	3.4	-1.6	0.3	-2.2	7.3
COc1ccc(NC(=O)CN2CCCN(Cc3ccc(Cl)cc3)S2(=O)=O)cc1Cl	2.3	-11.6	0.2	-0.7	-3.5
CCOc1ccccc1N1CCN(C(=O)Nc2cccc(Cl)c2)CC1	11.7	8.2	1.2	-4.7	-11.6
COc1ccc(NC(=O)c2sc3nc4c(c(-c5ccc(OC)cc5)c3c2N)C(=O)CC(C)(C)C4)cc1	11.6	3.5	0.4	-4.4	-35.9*
CCc1ccc2nc3sc(C(=O)O)cc3cc2c1	254.6*	0.0	-0.6	21.1	35.8
O=C(c1cnc(N2CCOCC2)c2ccccc12)N1CCN(c2ccccc2F)CC1	1.9	-4.2	0.1	-5.1	-6.6
CCC(=O)Nc1ccc(C(=O)Cn2ncc(Cl)c(Cl)c2=O)cc1	-1.7	7.1	-0.8	-0.5	-0.9
S=c1sc2c(Cl)ncnc2n1-c1ccccc1	2.4	-2.0	1.7	-12.2	-44.1*
COc1ccc(C)cc1Nc1n[n+](C)c(-c2c3ccccc3cc3ccccc23)s1	3.4	0.2	0.0	2.5	-20.6
O=c1c2c3c(sc2n(Cc2cc(=O)n4ccccc4n2)c(=O)n1-c1ccc(Cl)cc1)CCC3	-0.3	-7.8	-1.2	1.9	-8.3
O=C(NC1CCCCC1)C(c1ccccc1)N(Cc1ccco1)C(=O)Cn1cnc2ccccc21 (stereo not given)	1.8	-14.0	0.8	-3.4	-44.1*
COc1ccc(/C=N/NC(=O)c2nnn(-c3nonc3N)c2-c2cccs2)cc1OC	5.2	-1.0	0.6	0.1	-12.4
O=C(Nc1ccccc1)Nc1ccc(Cl)c([N+](=O)[O-])c1	31.9*	-5.3	1.5	-9.7	-46.2*
CC(=O)CSc1nnc2cc(C)c3cc(C)cc(C)c3n12	-1.9	9.1	-0.3	2.1	7.4
CC(C)N(c1nnc(N)s1)C(C)C	-0.7	6.4	-0.1	-6.2	-31.2*
SMILES	D1 ag	TRHR PAM	TRHR agonist	D1 potentiator	D1 antagonist
CCOc1ccccc1NC(=O)Cn1ncc2c([nH]c3ccccc32)c1=O	3.1	-0.3	-1.0	-4.0	-30.4*
Nc1nonc1C(=O)NC(c1ccccc1)c1ccccc1	-0.1	-2.3	-0.3	-0.8	-36.1*
COc1cccc(NC(=O)CSC2=Nc3ccccc3C3=NC(CC(=O)NCCc4ccccc4)C(=O)N23)c1 (stereo not given)	-0.4	-0.4	0.3	-0.8	3.0
Cc1ccc(OCC(=O)Nc2ccc(Cl)c(-c3nc4ncccc4o3)c2)cc1C	7.2	2.0	0.4	-2.8	2.0
CNc1ncc(Cc2ccccc2)s1	2.6	-0.1	0.6	-5.1	-52.7*
CN(CCOc1ccc(Cl)cc1)CC(O)c1ccccc1 (stereo not given)	33.3*	-9.5	-1.7	-5.3	-6.1
CCn1c(C)[n+](CCOCC[n+]2c(C)n(CC)c3cc(Cl)c(Cl)cc32)c2cc(Cl)c(Cl)cc21	0.2	-5.9	0.3	-4.5	-47.9*
CCN(CC)c1ccc2cc(-c3nc(-c4ccc(OC)cc4)cs3)c(=O)oc2c1	419.2*	-24.1	174.2*	-0.6	-57.8*
Cc1ccc(-n2[nH]c(C)c(C=Nc3ccc(Br)cn3)c2=O)cc1	1.7	0.5	0.4	-7.8	-33.0*
CC(C)C[C@H](NC(=O)c1[nH]cnc1C(=O)N[C@H](C)c1ccccc1)C(=O)OC(C)(C)C	5.5	-1.8	1.0	-4.2	26.0
CCOc1ccccc1C(=O)NCc1ccc2c(c1)CCN2C(C)=O	1.8	9.9	-0.1	-2.0	-9.1
C=CCn1c(N)c(C(=O)OC(C)(C)C)c2nc3ccccc3nc21	2.5	2.5	1.1	0.1	16.7
Cc1cn2c(=O)cc(COc3cccc(NC(=O)c4ccccc4C)c3)nc2s1	-1.9	-3.2	-0.8	-1.7	-20.8
CC(C)c1cccc(C(C)C)c1NS(=O)(=O)c1cccs1	5.4	0.4	-1.5	1.1	-31.4*
Cc1ccc(C(=O)N(CC(=O)NC2CCCC2)c2ccc3c(c2)OCCO3)s1	-0.2	-6.2	-0.7	-7.5	-54.5*
Cc1cc(NC(=O)c2ccc(-c3ccc(F)c(Cl)c3)o2)no1	1.5	-2.8	0.1	-3.0	4.3
CCOc1ccc(C(C)NC(=S)NCc2ccc(Cl)cc2)cc1 (stereo not given)	34.6*	-2.9	7.0	-5.5	·
COc1cc2c(C(=O)NCCCN3CCN(c4cccc(Cl)c4)CC3)cn(C)c(=O)c2cc1OC	-1.1	3.0	1.0	-4.8	10.2
COc1ccccc1NC(=O)Cn1nnc(-c2ccccc2NS(=O)(=O)c2ccccc2)n1	3.5	0.5	0.2	1.5	-15.3
Cc1ccccc1CCNC(=O)Cn1ccc2cc(S(=O)(=O)N3CCCC3)ccc21	2.8	30.1*	-0.3	-5.7	7.8
CCOc1ccccc1N1CCN(C(=O)Nc2ccc(Cl)c(Cl)c2)CC1	1.5	4.2	-0.1	1.5	-35.7*
CC1=C(C#N)C(NC(=O)c2cccc(Cl)c2)(C(F)(F)F)C(=O)N1 (stereo not given)	-0.4	-6.1	-0.1	-0.1	-30.6*!
CCOc1ccc(-c2cc(C(F)(F)F)c(C#N)c(SCC(=O)Nc3ccccc3)n2)cc1	31.6*	6.8	8.8	-2.8	-51.9*
COc1ccc(S(=O)(=O)N2c3ccccc3OCC2C)cc1 (stereo not given)	-1.1	-2.3	-0.5	2.1	11.7
